# Bioassay records from PubChem BioAssay.
# This is a sample that favours compounds with a hit; in the whole collection about 12% have one here.
# PLK1 PBD block – qHTS for Inhibitors of PLK1-PDB (polo-like kinase 1 - polo-box domain): Primary Screen; Serine/threonine-protein kinase PLK1 (Homo sapiens), P53350; Plk1 PBD binding of FITC phosphopeptide, fluorescence polarization; 360,000 compounds, 2.8% hits; Potency, µM, inactives show max response, negative = inhibition, hits mostly inhibitors; further: potency means the concentration at half of the fitted maximal effect; series mostly up to about 57 µM; on the % scale 0 is the no-effect control and ±100 the full control effect; nearly all actives have a fitted effect of over 65% in size
# BAZ2B inh – qHTS Assay for Inhibitors of BAZ2B; AlphaScreen BAZ2B-H3K14Ac peptide displacement; 360,000 compounds, 4.4% hits; Potency, µM (highest dose often 114 µM), for inactives: at the highest dose activity change, negative = inhibition, usual class: inhibitors; further: potency means the concentration at half of the fitted maximal effect; on the % scale 0 is the no-effect control and ±100 the full control effect; nearly all actives have a fitted effect of over 60% in size
#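 AlphaScreen displacement of biotin-H3(5-23)K14Ac peptide (50 nM final) from BAZ2B (50 nM final) in PBS pH 7.4, 0.01% Tween-20; complex preformed 30 min RT, then compounds (top 110 uM) 30 min RT, beads 20 min dark.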
# PI5P4Ka inh – qHTS for Inhibitors of phosphatidylinositol 5-phosphate 4-kinase (PI5P4K); max response, %; Phosphatidylinositol 5-phosphate 4-kinase type-2 alpha (Homo sapiens), P48426; 330,000 compounds, 1.2% hits; PI5P4Kalpha enzyme, ADP-Glo luminescence, 60 min; stronger effect = lower value; active means max response of -50% or lower; inconclusive means between -30% and -50%; inactive means -30% or higher; further: value at the top dose of about 77 µM; on the % scale 0 is the no-effect control and ±100 the full control effect
#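 ADP-Glo luminescence end-point read after a 60 min room-temperature kinase reaction of PI5P4Kalpha plus substrate, initiated with ATP at 5 microM final. Buffer: 0.038 M HEPES pH 7.4, EGTA, 0.1% CHAPS, 5% DMSO.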
# G9a inh – qHTS Assay for Inhibitors of Histone Lysine Methyltransferase G9a; Histone-lysine N-methyltransferase EHMT2 (Homo sapiens), Q96KQ7; G9a H3K9 monomethylation, AlphaScreen, 2 h; Potency, µM (titrated, usually from 102 µM), without a hit: at the highest dose activity, negative = inhibition, actives largely listed as inhibitors; 350,000 compounds, 8.8% hits; AID 504332, 2011; further: potency means the concentration at half of the fitted maximal effect; on the % scale 0 is the no-effect control and ±100 the full control effect; nearly all actives have a fitted effect of over 75% in size
#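 AlphaScreen read-out: biotin-H3K9 peptide (500 nM) methylation by 20 nM enzyme with 20 uM SAM, 2 h at room temperature after 15 min compound preincubation; anti-monomethyl H3K9 antibody plus donor/acceptor beads, 10 min dark.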
# HP1b chromo inh – HTS for Inhibitors of HP1-beta Chromodomain Interactions with Methylated Histone Tails; Chromobox protein homolog 1 (Homo sapiens), P83916; AlphaScreen HP1-beta / biotin-H3K9me3 peptide binding; Potency, µM (top dose mostly 114 µM), inactives show at the top dose activity change, negative = inhibition, hits mostly inhibitors; 390,000 compounds, 0.56% hits; further: potency means the concentration at half of the fitted maximal effect; nearly all actives have a fitted effect of over 70% in size
#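 AlphaScreen: HP1-beta (50 nM) preformed 30 min with biotin-H3(1-18)K9me3 peptide (50 nM) in PBS pH 7.4, 0.01% Tween-20. Compound added for 30 min at RT, then streptavidin donor/nickel chelate acceptor beads (10 ug/mL) for 30 min.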
# JMJD2A Tudor – qHTS Assay for Inhibitors of JMJD2A-Tudor Domain; Lysine-specific demethylase 4A (Homo sapiens), O75164; AlphaScreen JMJD2A-Tudor / H3K4me3 peptide binding; Potency, µM (series often up to 114 µM), inactives show top-dose activity change, negative = inhibition, hits mostly inhibitors; 390,000 compounds, 4.4% hits; further: potency means the concentration at half of the fitted maximal effect; on the % scale 0 is the no-effect control and ±100 the full control effect; nearly all actives have a fitted effect of over 50% in size
# * hit, by the source's call; ? = inconclusive; nt = no result given; ! = repeats disagree; [ ] = dose if it differs, or a comment. Unless noted, the call rests on the fitted dose curve; in most records, active means well fitted curve in the direction sought with a large enough effect; inconclusive means small, poorly fitted or top-dose-only effect, or another doubt; inactive means no such curve, though single readings can be large; an effect the other way counts as inactive or inconclusive.
SMILES,PLK1 PBD block,BAZ2B inh,PI5P4Ka inh,G9a inh,HP1b chromo inh,JMJD2A Tudor
COc1ccc(OC)c2c(C)cc(N3CCN(C(=O)c4ccc(F)cc4)CC3)nc12,-9%,50µM*,0,?,-27%,?
COc1cccc(C2=NOC(C(=O)Nc3ccc4c(c3)OCO4)C2)c1OC (stereo not drawn),-25%,-8%,-24,45µM*,0%,-12%
Cc1cc(-c2ccc(C)c(S(=O)(=O)NCCCN3CCN(c4ccccc4)CC3)c2)on1,1%,?,5,71µM*,-8%[57 µM],?
CCCCN(C(=O)c1cc(-c2ccco2)nc2ccccc12)c1c(N)n(CCC)c(=O)[nH]c1=O,-21%,?,-73*,-5%[12.7 µM],2%,?
COc1ccnc(CN(C)C(=O)C2CCC(=O)N(Cc3cccc(C(F)(F)F)c3)C2)c1 (stereo not drawn),0%,8%,-2,86%,48%,-13%
O=C(O)c1ccc2c3c(cccc13)C(=O)N(c1ccccc1)C2=O,?,56µM*,-13,20µM*,?,?
COc1cc(OC)c(NS(=O)(=O)c2c(C(=O)N3CCCCCC3)c(C)n(C)c2C)cc1Cl,nt,?,nt,10%[59 µM],5%,-18%
CCN1CCN(C(=S)NCC2CCCO2)CC1 (stereo not drawn),-6%,50µM*,-1,40µM*,?,7.9µM*
CCN1CCN(c2ccc(S(=O)(=O)N3CCCCC3)cc2NC(=O)Cc2ccc(Cl)c(Cl)c2)CC1,-2%,?,-5,40µM*,-9%,?
CN(C)c1ncc2nc(-c3ccc(F)cc3)c(=O)n(-c3ccccc3)c2n1,nt,nt,nt,21%[0.501 µM],nt,nt
Cc1ccc(Cl)cc1N(CC(=O)NCc1ccccc1)S(C)(=O)=O,-2%,-4%,2,2%,38%,-8%
CCCCN(C(=O)c1c(C)noc1C)c1c(N)n(CCC)c(=O)[nH]c1=O,-9%,8%,2,3%[12.7 µM],25%,-13%
CC(=C/c1ccco1)/C=N/NC(=O)Cc1cccn1C,-12%,45µM*,-18,?,-4%,-15%[57.1 µM]
Cc1cccc(CCNC(=O)c2sc3nc4n(c(=O)c3c2C)CCCC4)c1,nt,-1%,nt,?,85%,-2%
CC1C(=O)Nc2ccc(S(=O)(=O)N3CCCCC3)cc2NC1=O (stereo not drawn),nt,5%,nt,-5%[59 µM],12%,-15%
Cc1cccc(NC(=O)COC(=O)CN2C(=O)c3ccccc3C2=O)c1,1%,nt,3,nt,nt,nt
CNC(=O)c1ccc(NC(=O)c2nsc3ccccc23)cc1,nt,-2%,nt,2%[59 µM],42%,-10%
O=[N+]([O-])c1ccc(-c2nc(C(Cl)Cl)c3ccccc3n2)cc1,-7%,?,3,22µM*,24%,-8%
Cc1nc(C(=O)N2CCc3c([nH]c4ccccc34)C2c2ccccn2)cs1 (stereo not drawn),-5%,-23%,-2,-10%,-17%,-29%
CCc1ccc(-n2nc3cc(C)c(N)cc3n2)cc1,?,32µM*,-4,1.1µM*,-2%,89µM*
O=C(Nc1ccc2oc(=O)ccc2c1)c1ccc(-c2cccc([N+](=O)[O-])c2)o1,-4%,35µM*,-12,?,-1%,-32%
COc1ccc(NC(=O)Cn2c(=O)n(C(C)C)c(=O)c3oc4ccccc4c32)cc1Cl,nt,-30%,nt,2%[59 µM],25%,-15%
C[C@H](O)[C@@H]1C(=O)N2C(C(=O)O)=C(SCCN=CN)C[C@@H]12,nt,nt,nt,32%[21.5 µM],nt,nt
Cc1ccc(CNS(=O)(=O)c2cc(F)ccc2CN2C(=O)c3cccnc3C2=O)o1,-4%,50µM*,-3,?,50%,-19%
CCOc1c(Br)cc(CNc2ccc(N3CCN(C(C)=O)CC3)cc2)cc1OC,-18%,40µM*,1,28µM*,-23%,50µM*
SMILES,PLK1 PBD block,BAZ2B inh,PI5P4Ka inh,G9a inh,HP1b chromo inh,JMJD2A Tudor
CCOC(=O)c1ccc(NC(=O)c2nsc3ccccc23)cc1,nt,50%,nt,3.2µM*,86%,64%
O=C(Cn1cnc([N+](=O)[O-])n1)N/N=C/c1cccc(Cl)c1,-4%,-14%,1,19%[59 µM],38%,-16%
CCCCOCc1cc(CN2CCN(c3cccc(Cl)c3)CC2)c(O)c2ncccc12,nt,5.6µM*,nt,-2%[59 µM],59%,4µM*
Cn1cccc1C(=O)NCC1COc2ccccc2O1 (stereo not drawn),-10%,-31%,9,50µM*,-8%,-31%
Cc1ccc(N(Cc2cccs2)C(=O)COc2ccccc2[N+](=O)[O-])cc1,nt,?,nt,-24%[59 µM],18%,-26%
COc1cc(/C=C2\CCC/C(=C\c3ccc(O)c(OC)c3)C2=O)ccc1O,-10%,?,-8,45µM*,?,28µM*
CCSC1=N/C(=C\c2ccc3c(c2)OCO3)C(=O)S1,-25%,85%,15,13%[59 µM],182%,26%
O=C(Nc1ccccc1)N1CCCC2(CCN(C(=O)c3cnccn3)CC2)C1,nt,nt,nt,9%[12.7 µM],nt,nt
CCOC(=O)N1CCc2c(sc(NCc3cc(OC)c(OC)cc3OC)c2C(=O)Nc2ccc(OCC)cc2)C1,nt,?,nt,3.2µM*,?,11µM*
COCCNCCCCOc1c(Cl)cc(C)cc1Br,-9%,50µM*,-2,nt,-17%,3.2µM*
CC(C)c1nc(CNC(=O)CC2C(=O)NCCN2Cc2ccc(F)cc2Cl)cs1 (stereo not drawn),-27%,-13%,-10,nt,36%,-29%
O=S(=O)(c1ccccc1)c1nc(-c2ccc(F)cc2)oc1NCc1ccccc1,nt,-15%,nt,-2%[59 µM],24%,-12%
O=C(NCCS(=O)(=O)N1CCN(c2ccccc2F)CC1)C1CC(=O)N(c2ccccc2)C1 (stereo not drawn),-4%,-1%,3,16%,13%[57 µM],-8%
COc1ccc(CNC(=O)c2sc3nc4n(c(=O)c3c2C)CCCC4)cc1,nt,45µM*,nt,14µM*,56%,89µM*
COc1ccc(CCCc2nnc(SCC(=O)Nc3ccc(OC)cc3)o2)cc1,1%,3%,-6,?,-5%,28µM*!
COc1cc(C=CC(=O)N2CCN(CC(=O)N3CCCC3)CC2)cc(OC)c1OC,-7%,nt,0,nt,nt,nt
O=C(CCl)Nc1cc(SCC(O)CO)cc([N+](=O)[O-])c1 (stereo not drawn),?,-36%,3,50µM*,46%,-24%
COc1ccc(-n2nc3cc(C)c(NC(=O)c4ccc(-c5ccc(Br)cc5)o4)cc3n2)cc1,nt,5%,nt,3%[59 µM],15%,-13%
CC(C)(C)NC(=S)NNC(=O)[C@H]1C[C@@H]1c1ccccc1,-8%,-2%,-1,13%[59 µM],40%,-12%
Cc1oc2c(c1C(=O)O)C(=O)c1ccccc1C2=O,1%,0%,6,10µM*,47%,-7%
CCN(CC)C(=O)Nc1c(C)n(C)n(-c2ccccc2)c1=O,1%,6%,-5,15%[59 µM],14%,3%
